Legend:
Assay in all cases: PBM binding z-score (relative to random genomic background probes); higher = stronger binding; sequences stand for … in GC…GCGATTGACAGCGTAGAATGAAGG
[1] = system: FXR:RXRa (NR concentration 270 nM, RXRa partner concentration 90 nM)
Outline: (§1)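 Random background probes are the reference for binding z-scores. These scores derive from regression-normalized fluorescence on custom Agilent 4×180K protein-binding microarrays incubated 1 h with ligand-free nuclear receptor dimers. Binding was detected with antibodies against each partner (one per run).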

[2] = system: LXRa:RXRa (NR concentration 270 nM, RXRa partner concentration 90 nM)
Outline: as §1

[3] = system: LXRa homodimer (NR concentration 270 nM)
Outline: as §1

[4] = system: LXRb:RXRa (NR concentration 270 nM, RXRa partner concentration 90 nM)
Outline: as §1

[5] = system: LXRb homodimer (NR concentration 270 nM)
Outline: as §1

[6] = system: PPARa:RXRa (NR concentration 270 nM, RXRa partner concentration 90 nM)
Outline: as §1

[7] = system: PPARg:RXRa (NR concentration 180 nM, RXRa partner concentration 90 nM)
Outline: as §1

[8] = system: PPARg:RXRa 270nM:90nM, anti-RXR (NR concentration 270 nM, RXRa partner concentration 90 nM)
Outline: as §1

[9] = system: PPARg:RXRa 30nM:10nM, anti-RXR (NR concentration 30 nM, RXRa partner concentration 10 nM)
Outline: as §1

[10] = system: PPARg:RXRa 90nM:30nM, anti-RXR (NR concentration 90 nM, RXRa partner concentration 30 nM)
Outline: as §1

Sequence	PBM binding z-score [1]	PBM binding z-score [2]	PBM binding z-score [3]	PBM binding z-score [4]	PBM binding z-score [5]	PBM binding z-score [6]	PBM binding z-score [7]	PBM binding z-score [8]	PBM binding z-score [9]	PBM binding z-score [10]
ACTATTAGTTGACTTAGGGTAACCGATACGACGC	0.985	1.09	1.21	0.679	0.748	0.468	0.907	0.758	0.442	0.705
TCAGACAGGTGAAGGTAACTGAGGTACGCAGTCG	1.04	1.01	-0.19	0.598	-0.756	1.2	0.727	1.98	3.74	2.96
CTCGAAAGGTCGTGCTCAGGTGAGTAAACCAAAC	5.29	3.87	0.151	3.25	0.181	4.92	2.7	4.18	0.732	2.6
TCGAGTAGGTTAGTCCGGGCATTCAGCCAACATA	-0.219	0.109	0.0222	-0.106	-1.05	0.14	-0.395	0.281	0.992	0.409
GGAACGAGGGCAAGGTGATAGCAGAGTTTGATGG	0.873	0.623	-0.0759	0.183	-0.496	1.74	1.76	1.89	0.199	1.19
CCGTACGGGTCACTCCAGGTTATAGCATCGGAGT	5.48	7.91	1.62	5.38	-0.751	4.45	2.97	3.49	1.05	1.9
CCGACTGAGGCATAAGGTTACCATAAGCCAGCCC	0.414	2.01	-0.182	1.05	-1.08	1.18	0.973	1.31	-0.0351	0.852
GTACCGAGGTGAATAGGTCGTTGATGAGTAGGCG	1.03	0.978	-0.306	0.874	-0.778	2.68	1.86	2.13	0.147	0.886
TTACCAAGTTGAGCTGAGGTCGTTGATCCAACTC	0.614	0.638	-0.367	0.536	-0.873	1.03	-0.512	0.423	0.243	-0.0903
ACAGACAGGTGTGTGAAGGTAACTCAGCTGGACG	0.0191	-0.00303	-0.46	-0.618	-0.921	-0.347	0.522	-0.0357	-0.212	-0.375
ACAGACAGGTGCGTGAAGGTAACTCAGCTGGACG	-0.446	-0.525	-0.81	-0.869	-0.883	-0.268	0.476	-0.586	-0.564	-0.492
ATCTCTAGGTAACCGAGTTCAGTGAATGCCGAAC	0.422	0.883	1.08	0.706	0.377	1.44	0.672	1.1	-0.103	0.724
ACTAGCAGGCTAAGTTTGGGTCACTCAAACAAAG	-0.0373	-0.132	-0.315	0.424	-0.557	1.28	-0.0855	0.315	-0.575	-0.155
CCTTATGGGTCAAGGTTATAGCACGGGTGGTACG	4.02	2.78	0.0856	2.3	-0.169	4.23	5.35	5.19	2.54	4.72
TCTCGGAGGACACGAAGGGTCAGAGCTCGACATC	1.35	1.66	-0.0975	1.19	-1.38	2.06	0.488	1.25	1.85	1.44
CCTATTAGTTGGCCATAAGGGCAACCGAAGCTCG	0.403	0.0422	-0.122	-0.00443	-0.0843	0.154	0.332	0.665	-0.257	0.493
CTATCAAGGTGAACAAGGTCGTTGATTACTATTC	1.16	1.14	-0.163	1.54	-0.39	2.47	1.53	1.51	0.103	0.808
ATATGTCGGTTATCGGGTCATTCAGTTTGCGCAT	2.49	2.52	1.64	2.54	0.586	3.3	2.53	2.94	0.785	2.19
TCATATACGTAATACAGGTGAAAGTCGGCATCTA	1.21	1.13	0.327	1.26	0.782	1.75	1.26	2.79	3.96	3.36
ATCGAAAGGTCGAAGGTGAGTATCCCCACCCGAA	3.99	3.46	0.139	2.58	0.489	4.42	4.5	4.68	2.04	3.58
CGTCCAAGCTCAGAGAGGTCAGTGAATGCCGAGT	1.33	1.41	0.781	1.52	-0.498	2.19	-0.188	0.558	-0.581	-0.0568
CTGCCTAGGTCAGGGCCAGTATAGGAGGAACGTT	1.28	1.01	-0.475	0.634	-1.25	1.88	0.668	0.916	-0.35	0.272
TAGCCTAGGTCAAATCGGGCCAGTATACGCTATA	5.06	4.49	0.78	3.26	0.87	4.1	2.33	2.88	0.735	2.01
ATCTCTAGGTAACCAAGTTCAGTGCATGCCGAAC	0.755	1.14	0.876	0.833	0.777	1.38	0.901	0.936	0.401	0.474
ACTAGTTGGTCAGCTGAGGTCACAGACAATTCGG	2.95	3.29	1.84	3.27	0.184	3.71	1.72	2.16	0.454	1.43
